# According to the supplement of paper PMC4954754:
# ± gives the uncertainty stated by the source.
# System: HEK293T-Rex XBP1-RLuc
# Assay: XBP1-RLuc splicing reporter activation, triplicate, relative to 500 nM thapsigargin (% of thapsigargin); higher = stronger IRE1/XBP1s reporter activation
# Settings: 6.8 µM; 18 h; screen: confirmation
# Protocol: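 HEK293T-Rex cells stably expressing the ERSE-firefly luciferase (BiP promoter, ATF6-preferring) or XBP1-splicing Renilla luciferase (IRE1/XBP1s) reporter, 1536-well plates, compound at 6.8 µM for 18 hr at 37 °C; luminescence read […] and expressed as % activation = 100*(compound - median DMSO)/(median 500 nM thapsigargin - median DMSO). Primary screen was single-pass; confirmation screen in triplicate (mean ± SD).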
row,SMILES,XBP1-RLuc splicing reporter activation
1,Oc1ccc(/C=N/Nc2cccc3cccnc23)cc1O,17.3 ± 2.3
2,O=C1NC(=Nc2ccc(F)cc2)S/C1=C\c1ccc(O)c(O)c1,17.4 ± 1.8
3,CCCNC(=O)c1cc(-c2ccc(F)cc2)on1,4.12 ± 0.34
4,Nc1ccc2nc(/C=C/c3ccco3)[nH]c2c1,17.8 ± 0.14
5,O=C1NC(=Nc2ccccc2)S/C1=C/c1ccc(O)c(O)c1,20.9 ± 2.1
6,O=C(NCCc1ccccc1)c1cc(-c2cccs2)on1,5.58 ± 1
7,CC(=Nc1ccc(O)cc1)c1sc2ccccc2c1O,15.7 ± 4.1
8,COc1ccccc1/C=N/Nc1nc(-c2ccccc2)cc(=O)[nH]1,7.58 ± 1.9
9,O=C(N/N=C/c1cccc(O)c1O)c1ccccn1,27 ± 0.75
10,Cc1ccc2nc(/C(C#N)=C/c3ccc(O)c(O)c3)[nH]c2c1,16.5 ± 0.47
11,COc1ccc(-c2csc(N(CC3CCCO3)C(=O)CCl)n2)cc1 (stereo not given),2.74 ± 0.89
12,N#Cc1c(NC(=O)c2ccc(Br)cc2)sc2c1CCCC2,1.92 ± 0.76
13,Cc1ccc(O)c(-c2cc(C(F)(F)C(F)F)no2)c1,13.8 ± 1.5
14,Cc1ccc2c(N)c(C(=O)c3ccc4c(c3)OCO4)sc2n1,5.3 ± 0.72
15,Cc1ccc(O)c(NC(=O)CN(C)S(=O)(=O)c2ccc(Cl)cc2)c1,15.1 ± 3.3
16,CCn1c(/C(C#N)=C/c2ccc(OC)cc2)nc2ccccc21,-0.629 ± 1.8
17,Cc1ccc(NC(=O)/C=C/c2ccco2)nc1,5.22 ± 0.94
18,Cc1ccc(O)c(NC(=O)c2cc(CC(C)C)on2)c1,30.2 ± 2.4
19,CCc1ccc(NC(=O)/C=C/c2ccco2)cc1,4.88 ± 0.83
20,O=C(NCCc1ccc(O)cc1)c1ccc2nc(-c3csc4ccccc34)sc2c1,18.8 ± 1.8

row,SMILES,XBP1-RLuc splicing reporter activation
1,O=C(Nc1ccccc1O)c1ccc(NS(=O)(=O)c2cccc3cccnc23)cc1,14.2 ± 3.7
2,N#C/C(=C(/O)c1cc(-c2ccccc2)nc2ccccc12)c1nc2ccccc2[nH]1,9.52 ± 1.4
3,Nc1nc(Nc2ccccc2)cc(-c2ccccc2)n1,1.44 ± 0.87
4,Nc1c(C(=O)Nc2ccccc2)sc2nc3c(cc12)CCCCC3,12.6 ± 4.7
5,COc1ccccc1-c1cc(C(=O)Nc2cc(C)ccc2O)no1,7.78 ± 1.3
6,Nc1ccc2nc(/C=C/c3ccccc3)[nH]c2c1,13.7 ± 0.35
7,NC(=O)c1c(NC(=O)/C=C/c2ccccc2)sc2c1CCCCC2,6.12 ± 0.94
8,COc1ccc(-c2csc(-c3ccc(O)cc3)n2)cc1,8.78 ± 1.3
9,Nc1ccccc1NC(=O)c1ccc(C(F)(F)F)cc1,11.1 ± 2.7
10,Cc1ccc(O)c(NC(=O)CCc2ccccc2)c1,17.5 ± 1.9
11,O=c1cc(-c2ccc(O)c(O)c2)oc2ccccc12,20.6 ± 1.5
12,Cc1ccc(O)c(NC(=O)CSc2ccccc2)c1,10.5 ± 5.2
13,O=C(NC(c1ccccc1)c1ccccc1)c1csc(-c2cnccn2)n1,19 ± 0.61
14,Oc1ccc(-c2csc(-c3cccnc3)n2)cc1O,15.2 ± 0.9
15,N/C(=N\N=C\c1ccc(O)c(O)c1)c1nonc1N,19.5 ± 0.38
16,OCCNc1nc(Nc2ccc(Br)cc2)nc2ccccc12,23.4 ± 2.2
17,CCCNC(=O)c1cc(-c2cccs2)on1,5.97 ± 0.33
18,Cc1ccccc1-c1cc(=O)c2cc(Cl)ccc2o1,8.38 ± 3.8
19,CCOc1cc(/C=C2/NC(=O)N(c3cccc(Cl)c3)C2=O)ccc1O,22.9 ± 1.5
20,O=C(Nc1ccc2nc(NC(=O)C3CCCCC3)sc2c1)C1CCCCC1,6.08 ± 0.7
